PubChem BioAssay AID1259415 (National Center for Advancing Translational Sciences (NCATS), 2018)
Among all 410,000 compounds or so, about 18,000 (4.4%) were called active. Not shown: some 7% with an inconclusive outcome. Shown is part of a subset that was picked to be rich in actives. Values without a mark were called inactive. Cut-off read from the data, not from the text of the source: active = activity change below about -60%; inconclusive = no clear call, values can overlap the other calls; inactive = above about -39%.

assay: qHTS Assay for inhibitors of the human cytomegalovirus (HCMV); details: HFF cells, HCMV-luciferase reporter, 72 h; at 57.5 µM; active compounds read low
Outline: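 After 16 h attachment at 37C, HFF cells received test compound and HCMV-luciferase (1 PFU/cell); reporter luminescence read 72 h later, data normalized against buffer-only and known inhibitor Salinomycin.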
% is set by controls: 0 for no effect and ±100 for the full control effect.

Structure (SMILES)	activity change, negative = inhibition
O=C(CSc1oc(-c2ccco2)nc1S(=O)(=O)c1ccc(Cl)cc1)c1ccccc1	-0.0708%
CCOC(=O)[C@]12Cc3cc(OC)ccc3[C@H]1N(C(C)C)C(=O)c1ccccc12	-109% (active)
COc1cc(NC(=O)c2ccccc2NS(=O)(=O)c2ccc(Cl)s2)cc(OC)c1	-99.7% (active)
Cc1ccc(-n2c(SCC(=O)c3ccccc3)nc3c([nH]c4ccccc43)c2=O)cc1	37%
CN(c1ccccc1)S(=O)(=O)c1cc(C(=O)Nc2nc3ccccc3[nH]2)ccc1Cl	-61.3% (active)
CCOc1ccc(CCNC(=O)c2c(C)oc3ncn(C)c(=O)c23)cc1	-13.7%
Cc1cccc(NC(=O)Cn2c(C(F)(F)F)nc3ccccc32)c1C	-9.72%
O=C(NC(c1ccc(Cl)cc1)c1cnccn1)C1CCN(Cc2ccc(Cl)cc2)CC1 (stereo not given)	18.3%
CCN(CC)P(=O)(/C(Cl)=C\Nc1c(C)n(C)n(-c2ccccc2)c1=O)N(CC)CC	54%
Nc1nnc2c(C(F)(F)F)nc3ccccc3n12	1.13%
CCOC(=O)N1CCN(C(=O)C2CCN(S(=O)(=O)c3cc(Cl)ccc3OCC)CC2)CC1	-87% (active)
CCc1ccc(NC(=O)c2nn(-c3ccc(C)cc3)c(=O)n(C)c2=O)cc1	-12.5%
CC(=O)c1ccccc1OCc1ccc(C(=O)c2ccccc2)cc1	-23.4%
O=C(NC1CC(=O)N(c2ccccc2)C1)c1ccco1 (stereo not given)	43.8%
Cn1c(=O)c2c(nc(SCC(=O)Nc3ccc(F)cc3)n2Cc2ccc(Cl)cc2)n(C)c1=O	-3.29%
O=C(Cn1cnc2ccccc2c1=O)NNC(=O)c1ccccc1F	-0.88%
CCOc1ccc(C(=O)c2cn(Cc3ccc(F)cc3)c3ccc(F)cc3c2=O)cc1	-1.76%
O=C(N/N=C/c1ccccn1)c1cccc(NC(=O)c2ccc(Cl)cc2)c1	-69.8% (active)
COc1ccc2c(c1)c(N1CCCC1=O)c(C(=O)Nc1ccccc1C(F)(F)F)n2C	-24.2%
Cc1ccc(CCNC(=O)c2ccc3c(c2)nc2n3CCC(C)C2)cc1 (stereo not given)	14.9%
CCOC(=O)c1ccc(N2C(=O)c3n[nH]c(C)c3C2c2ccc(O)c(OC)c2)cc1 (stereo not given)	-24.9%
Cc1ccc(C2NC(C(=O)O)CS2)cc1 (stereo not given)	-64.5% (active)
COc1ccc(C(=O)Nc2nc(-c3ccc(S(=O)(=O)N4CCOCC4)cc3)cs2)cc1	-98.4% (active)

Structure (SMILES)	activity change, negative = inhibition
CCOc1ccc2oc(=O)cc(CN3CCN(C(=O)c4ccc(F)cc4)CC3)c2c1	-25.5%
O=C(CC1C(=O)NCCN1CC(c1ccccc1)c1ccccc1)NCCc1cn[nH]c1 (stereo not given)	-37.4%
O=C(NNS(=O)(=O)c1ccccc1)c1cnn(-c2ccc(Cl)cc2)c1C(F)(F)F	2.04%
COc1ccc(C2c3c(oc4ccccc4c3=O)C(=O)N2Cc2ccc3c(c2)OCO3)cc1 (stereo not given)	-4.99%
COCC(C)n1c(SCc2ccc(C(=O)OC)o2)nc2ccccc2c1=O (stereo not given)	-23%
O=S(=O)(NCC(c1ccco1)N1CCOCC1)c1cc(F)ccc1F (stereo not given)	10.6%
Cc1ccc(C)c(N2CCN(S(=O)(=O)c3ccc4c(c3)C(C(C)C)C(=O)N4)CC2)c1 (stereo not given)	-24.7%
O=C1c2ccccc2C(Nc2ccc3c(c2)OCCO3)N1Cc1ccco1 (stereo not given)	-60.9% (active)
CCc1ccc(-n2nc(C)c3c(C)cc(=O)n(CC(=O)Nc4ccc(F)cc4C)c32)cc1	5.24%
OC[C@@H]1CN(Cc2cccs2)C[C@H](n2cnc3c(Nc4ccccc4)ncnc32)O1	-28.3%
COc1ccc(N2CCN(S(=O)(=O)c3cc(Br)cnc3N)CC2)cc1	19.7%
COc1ccc(-c2nc(SCC(=O)N3CCCCC3C)n[nH]2)cc1 (stereo not given)	1.78%
O=C(NCCCNC(=O)NC1CCCCC1)NC1CCCCC1	-14.1%
CCOc1ccc(N2CC(C)Cn3c2nc2c3c(=O)n(Cc3c(F)cccc3Cl)c(=O)n2C)cc1 (stereo not given)	-9.51%
O=C(Nc1cccn(Cc2ccccc2Cl)c1=O)NC1CCCCC1	-37.7%
O=C(Cn1c(-c2cccs2)cc2ccccc21)NCCc1ccc(Cl)cc1	-112% (active)
COc1ccc(CCN2C(=O)N(c3cccc(OC)c3)C(=O)C2CC(=O)Nc2ccccc2)cc1 (stereo not given)	30.6%
CCOC(=O)c1ccc(NC(=O)C2CCN(S(=O)(=O)c3ccc4c(c3)CCCC(=O)N4)CC2)cc1	-34.6%
COc1cc(NC(=O)CCn2nc(C)cc2C)cc(OC)c1OC	9.6%
O=S(=O)(Nc1ncnc2sccc12)c1cccc(F)c1	30.2%
Cc1ccc2[nH]c(=O)c(CC=C(Cl)Cl)c(C)c2c1	-11.6%
O=C1CSC(=O)N1CCOCCN1C(=O)CSC1=O	11.3%
CC(=O)c1nn(-c2ccc(OC(F)(F)F)cc2)nc1Nc1ccccc1	-19.8%

Structure (SMILES)	activity change, negative = inhibition
Fc1cccc(-c2nc3c(N4CCOCC4)nccc3[nH]2)c1	6.37%
Cc1ccc(C(=O)C(=S)N2CCOCC2)cc1	6.2%
COc1ccc(C(=O)COC(=O)c2c(C)noc2C)cc1Cl	-19.5%
COc1ccc(Cl)cc1NC(=O)CSc1nc(=O)[nH]c2c1CCCC2	31.1%
Cc1nc2ccccc2c(-c2ccccc2)c1C(=O)c1ccccc1	-104% (active)
CCOC(=O)N1CCC(NC(=O)c2cnn(-c3cccc(C)c3)c2C2CCN(C(=O)OC(C)(C)C)CC2)CC1	0% (active)
COc1ccc(-c2nc(-c3ccccc3)no2)c(OC)c1	-60.9% (active)
Cc1ccccc1CN1CCC(CNC(=O)c2cc3ccc4cccnc4c3[nH]2)CC1	-34.7%
Cn1c(SCC(=O)N2CCCc3ccccc32)nc2ccccc2c1=O	-79.6% (active)
COc1cc(C2C(C(=O)OCCC#N)=C(C)NC3=C2S(=O)(=O)c2ccccc23)cc(OC)c1OC (stereo not given)	2.51%
COc1ccc(Cn2c(=S)[nH]c3cc(C(=O)NCCCN4CCOCC4)ccc3c2=O)cc1	-65.2% (active)
COc1ccc(NC(=O)NCCN2CCN(c3ccc(C)cc3)CC2)c(Cl)c1	14.9%
COCc1c(C(=O)N/N=C/C2CC=CCC2)nnn1-c1nonc1N (stereo not given)	65.4%
CC(=O)c1cc(C#N)c(N2CCCCC2)nc1C	-92.4% (active)
CCOC(=O)c1ccc(NC(=O)CCn2cnnn2)cc1	20.5%
COc1cc(C(=O)N(C)Cc2cccc(OC)c2OC)ccc1OCC(=O)Nc1cccc(C(F)(F)F)c1	-86.1% (active)
COC(=O)C1C(=O)NCC1c1ccc(OC)cc1 (stereo not given)	19.2%
CCOC(=O)CCC(=O)OCC(=O)NC(C)C1CC2CCC1C2 (stereo not given)	-99.5% (active)
O=C(C1CC1)N1CCc2cc(Br)cc(S(=O)(=O)N3CCN(c4ccccc4F)CC3)c21	6.64%
O=C(NCCCN1CCCC1=O)c1cccc(S(=O)(=O)NCc2ccccc2)c1	0.765%
Cc1cc(Cl)ccc1NC(=O)Cc1ccc(NC(=O)N2CCCCc3ccccc32)cc1	25.1%
CN1CCC(CN)(N2CCN(c3ccccc3)CC2)CC1	-78.1% (active)
Cc1ccc(Nc2c(-c3ccc(C)cc3)nc3cnccn23)cc1	31.2%

Structure (SMILES)	activity change, negative = inhibition
Cc1ccccc1C(=O)N(Cc1ccc(N(C)C)cc1)CC1CCCO1 (stereo not given)	-18.1%
CSc1ccc(CNCCN2CCOCC2)cc1	0%
COc1ccc(C(F)(F)F)cc1N/C=C\c1nnnn1-c1ccc(C)cc1	34.7%
O=C(CNC(=O)c1ccco1)NNC(=O)c1ccc(Br)cc1	-4.75%
CCCc1c(C(=O)Nc2ccc(F)cc2)cnn1-c1ccccc1	64.5%
O=C(NCc1ccco1)c1ccc([N+](=O)[O-])cc1Cl	-4.15%
CCCCn1c(N)c(N(CC)C(=O)/C=C/c2ccco2)c(=O)[nH]c1=O	14.2%
FC(F)(F)c1cccc(-c2cnc3ccccc3n2)c1	32.3%
Cc1c(Cl)cccc1NC(=O)CSc1ccc(-c2cccnc2)nn1	-12.1%
Cn1c(COc2ccccc2C(C)(C)C)nc2ccccc21	-14.6%
O=C(C1CCN(Cc2ccc(Cl)cc2)CC1)N1CCN(Cc2ccc3c(c2)OCO3)CC1	-63% (active)
COc1ccc(C(CNC(=O)c2ccc(NS(=O)(=O)c3ccc(F)c(C)c3)cc2)N(C)C)cc1 (stereo not given)	-9.49%
COc1ccccc1NC(=O)C1CCCN1S(=O)(=O)c1ccc(Cl)cc1 (stereo not given)	0.0905%
ClC1(Cl)CC1CSc1ncn[nH]1 (stereo not given)	62.8%
O=c1nc(N2CCOCC2)nc2n1CCO2	-26.3%
COc1ccccc1C(=O)Nc1c(C(=O)N(C)Cc2ccccc2)sc2nc(C)c(Cl)c(C)c12	-19.6%
O=C(Nc1cc2c3c(c1)C1CCCC1CN3CC1CCCC21)c1ccc([N+](=O)[O-])cc1 (stereo not given)	-31.6%
CCOc1ccc(NC(=O)CCC(=O)N2CC(C)Oc3ccc(C)cc32)cc1 (stereo not given)	-10.3%
CC1CCC(NS(=O)(=O)c2ccc3c(c2)CC(=O)N3)CC1 (stereo not given)	23.2%
COc1ccc(C)cc1NC(=O)CN1c2cccc3cccc(c23)S1(=O)=O	-63.9% (active)
CCOC(=O)c1ccc(NC(=O)c2csc3c2CCCCC3)cc1	26.3%
